This passage reports inhibition results from PubChem BioAssay.

The structures appear in SMILES notation. Calls of active or inactive are those of the source. How the calls were made is not given here.

The target in the assay is Pantothenate synthetase (Mycobacterium tuberculosis (strain ATCC 25618 / H37Rv)) (UniProt P9WIL5). The assay is described as follows: Coupled enzyme confirmation of inhibitors against recombinant Mtb PanC (AID 375).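 Further: 0% = full reaction with vehicle and 100% = no enzyme background.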 The following applies: coupled enzyme assay; at 10 µM, active compounds read high.
Chain of Pantothenate synthetase (Mycobacterium tuberculosis (strain ATCC 25618 / H37Rv)) (P9WIL5 whole entry, looked up): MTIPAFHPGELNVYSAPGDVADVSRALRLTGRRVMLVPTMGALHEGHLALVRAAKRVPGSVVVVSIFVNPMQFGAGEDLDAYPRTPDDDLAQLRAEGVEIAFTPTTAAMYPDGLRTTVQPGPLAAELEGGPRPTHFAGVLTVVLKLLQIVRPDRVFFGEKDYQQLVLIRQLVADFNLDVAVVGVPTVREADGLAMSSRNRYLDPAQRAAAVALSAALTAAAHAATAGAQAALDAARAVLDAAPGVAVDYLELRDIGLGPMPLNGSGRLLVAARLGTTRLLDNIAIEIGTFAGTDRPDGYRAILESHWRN
As to `C/C=C/c1ccc(OCCn2cncn2)c(OC)c1`, the inhibition was 0% (inactive).

Regarding `CC1Oc2ccccc2N(CC(=O)N(Cc2ccccc2)Cc2ccccn2)C1=O` (stereo unspecified), the inhibition was 4% (inactive).

For `CCOC(=O)N1CCN(C(=O)C2CC(=O)N(Cc3ccc(OC)cc3)C2)CC1` (stereo unspecified), the inhibition was 3% (inactive).

Consider `COc1ccc(CN(Cc2nc3ccccc3c(=O)[nH]2)C(=O)NC2CCCCC2)cc1`, for which the inhibition was 5% (inactive).

Consider `O=C(COn1nnc2ccc(C(F)(F)F)cc21)Nc1nnc(-c2ccccc2)o1`, for which the inhibition was 0% (inactive).

Regarding `Cc1ccc(S(=O)(=O)NCC2CCC(C(=O)NCCCN3CCOCC3)CC2)cc1` (stereo unspecified), the inhibition is 0% (inactive).

`COc1ccc(OCC(O)Cn2c(Br)nc3c2c(=O)[nH]c(=O)n3C)cc1` (stereo unspecified): the inhibition is 11% (inactive).

Turning to `CCCC(c1nnnn1Cc1ccc(OC)cc1)N1CCN(c2ccccc2OC)CC1` (stereo unspecified), the inhibition was 0% (inactive).

On to `CCOC(=O)C1CCCN(C(=O)c2cc3c(-c4cccc(OC)c4)nn(C)c3s2)C1` (stereo unspecified), for which the inhibition was 0% (inactive).

In the case of `Cc1nc2c(C(=O)O)cnn2c(C)c1Cc1ccccc1F`, the inhibition is 0% (inactive).

On to `CCOC(=O)c1cccc(NC(=O)C2CCN(S(=O)(=O)c3cccs3)CC2)c1`, for which the inhibition was 0% (inactive).

Take `COc1cccc(C(=O)Nc2ncc3c(n2)CC(C)CC3=O)c1` (stereo unspecified): the inhibition is 5% (inactive).

For the compound `c1ccc(-n2c(Sc3cnccn3)nnc2-c2cccs2)cc1`, the inhibition is 0% (inactive).

Turning to `c1ccc(-c2nnc(CN3CCC4(CC3)OCCO4)o2)cc1`, the inhibition was 1% (inactive).

`Cc1ccc(Nc2cc(C)nc3nnnn23)cc1`: the inhibition was 6% (inactive).

As to `COc1ccc(-c2nc3cc(NC(=O)Cc4ccc(OC)c(OC)c4)ccc3o2)cc1`, the inhibition was 0% (inactive).
